{"source": "PubChem BioAssay (EPA / NIEHS)", "note": "Results filed as inconclusive are left out. Active and inactive are the calls of the source. The calls were made as follows: active = hit-call score of the fitted dose curve at least 0.9, where 1 is the maximum; inconclusive = response in the unintended direction; inactive = score below 0.9."}
{"read-out": "ABC Transporter (ABCB1), ABCB1 (gene 5243)", "experiment": "CLD_ABCB1_48hr: CellzDirect (CLD) Gene Expression Assay for ABC Transporter (ABCB1) at 48 hours (AID 2283695);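 as to AC50: potency for induction meaning increase of mRNA over DMSO vehicle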", "procedure": "CLD_48hr is a cell-based, multiplexed-readout assay that uses hepatocyte, a human liver primary cell, with measurements taken at 48 hours after chemical dosing in a 96-well plate.CLD_ABCB1_48hr is one of 16 assay component(s) measured or calculated from the CLD_48hr assay. It is designed to make measurements of mRNA induction, a form of inducible reporter, as detected with chemiluminescence signals by Quantitative Nuclease Protection Assay (qNPA) technology.Data from the assay component CLD_ABCB1_48hr was analyzed at the endpoint, CLD_ABCB1_48hr, in the positive analysis fitting direction relative to DMSO as the negative control and baseline of activity. Using a type of inducible reporter, gain-of-signal activity can be used to understand changes in the reporter gene as they relate to the gene ABCB1. Furthermore, this assay endpoint can be referred to as a primary readout. To generalize the intended target to other relatable targets, this assay endpoint is annotated to the transporter intended target family, where subfamily is ABC transporter.\nHuman hepatocyte cultures were treated daily for two consecutive days with fresh dosing solutions containing appropriate concentrations of the 320 ToxCast chemicals (chemical identities were blinded to CellzDirect and other ToxCast collaborators), vehicle control (0.2% DMSO), and positive control inducers as summarized in Table 1. Due to the large number of treatment groups and chemicals examined, the ToxCast chemicals were divided into two groups (spanning two independent cultures of hepatocytes from separate donor preparations (Hu778: ToxCast plates 1 and 2; Hu776: ToxCast plates 3 and 4). Each preparation of human hepatocyte cultures was treated with respective vehicle control, medium only control, set of six positive controls/reference chemicals for the five hepatic receptor pathways, and a subset of eight of the ToxCast chemicals (indoxacarb, pyrithiobac-sodium, norflurazon, cyhalofop-butyl, methomyl, thiram, acetochlor, and propiconazole). These replicate data, coupled with internal replicates designed within the blinded ToxCast chemical library, provided additional data to evaluate interindividual differences between hepatocyte preparations and their potential impact on chemical profiles.Cell morphology and integrity were evaluated using phase-contrast microscopy as an indicator of hepatocyte cell health (Tyson & Green, 1987). Cultures for each treatment group (i.e., media, vehicle [0.2% DMSO], positive control inducers [multiple concentrations], and the ToxCast chemicals [multiple concentrations]) were observed and cell morphology was assessed relative to vehicle control cultures at each harvest time point (0, 6, 24, or 48 h). […] Images were evaluated at the conclusion of the study to assess changes in cell integrity and account for the effects of chemical exposure on uncharacteristic changes in concentration-dependent gene expression profiles. The results from these determinations of apparent cytotoxicity were annotated (yes/no) alongside the corresponding qNPA data for reference.At the conclusion of each treatment period, hepatocyte cultures (96-well) were washed with 1 volume of HBSS, lysed by addition of 25 ul ArrayPlate lysis buffer (HTG, Tucson, AZ), and 70 ul/well of Denaturation Oil, denatured by incubation at 95C for 10 min, and frozen at approximately -70C until analysis by nuclease protection assay (qNPA) (Roberts et al., 2007). For qNPA analysis, cell lysates were thawed at 50C for approximately 30 min, qNPA probes were added, and samples were incubated at 95C for 10 min to begin the detection process by denaturing the target RNA, dissociating the duplexes and secondary structure hybridization. At the conclusion of the hybridization period, S1 nuclease reagent was added to each sample to digest all nonprotected nucleotides at 50C for 60-90 min. […]"}
{"compound": "C=CCOC(Cn1ccnc1)c1ccc(Cl)cc1Cl", "note": "(stereo not given)", "AC50": "36.9 µM (active)"}
{"compound": "CCCCC(CC)CN1C(=O)C2C3C=CC(C3)C2C1=O", "note": "(stereo not given)", "outcome": "inactive"}
{"compound": "COC(=O)CSc1cc(N=c2sc(=O)n3n2CCCC3)c(F)cc1Cl", "outcome": "inactive"}
{"compound": "CC1(C)C(C=C(Cl)Cl)C1C(=O)OCc1cccc(Oc2ccccc2)c1", "note": "(stereo not given)", "outcome": "inactive"}
{"compound": "CCOC(=O)C(C)Oc1ccc(Oc2cnc3cc(Cl)ccc3n2)cc1", "note": "(stereo not given)", "outcome": "inactive"}
{"compound": "CCCCC(CC)COC(=O)c1ccccc1C(=O)O", "note": "(stereo not given)", "outcome": "inactive"}
{"compound": "O=C(Nc1ccc([N+](=O)[O-])cc1Cl)c1cc(Cl)ccc1O", "outcome": "inactive"}
{"compound": "CCCN(CCC)c1c([N+](=O)[O-])cc(C(F)(F)F)c(N)c1[N+](=O)[O-]", "outcome": "inactive"}
{"compound": "S=C([S-])NCCNC(=S)[S-].[Mn+2]", "AC50": "1.9 µM (active)"}
{"compound": "CCCCOC(=O)C(C)Oc1ccc(Oc2ccc(C(F)(F)F)cn2)cc1", "note": "(stereo not given)", "outcome": "inactive"}
{"compound": "Cc1nn(C)c(Oc2ccccc2)c1C=NOCc1ccc(C(=O)OC(C)(C)C)cc1", "outcome": "inactive"}
{"compound": "CCC(C)OC(=O)N1CCCCC1CCO", "note": "(stereo not given)", "outcome": "inactive"}
{"compound": "S=C(S)NCCNC(=S)S.[Mn+2].[S-]C([S-])=NCCN=C([S-])[S-].[Zn+2]", "AC50": "1.06 µM (active)"}
{"compound": "COCCO", "outcome": "inactive"}
{"compound": "COC(=O)c1c(Cl)nn(C)c1S(=O)(=O)NC(=O)Nc1nc(OC)cc(OC)n1", "outcome": "inactive"}
{"compound": "CCCCCCC(C)OC(=O)COc1nc(F)c(Cl)c(N)c1Cl", "note": "(stereo not given)", "outcome": "inactive"}
{"compound": "CCCOC(=O)c1ccc(C(=O)OCCC)nc1", "outcome": "inactive"}
{"compound": "CCCCCOC(=O)COc1cc(N2C(=O)C3=C(CCCC3)C2=O)c(F)cc1Cl", "outcome": "inactive"}
{"compound": "CCOC(=O)COc1cc(-n2ncc(C(F)(F)F)c(C)c2=O)c(F)cc1Cl", "outcome": "inactive"}
{"compound": "CC(C)(C)[C@@H](O)[C@@H](Cc1ccc(Cl)cc1)n1cncn1", "outcome": "inactive"}
{"compound": "COC(=O)c1ccc(I)cc1S(=O)(=O)NC(=O)Nc1nc(C)nc(OC)n1", "outcome": "inactive"}
{"compound": "OB(O)O", "outcome": "inactive"}
{"compound": "COc1c(Cl)ccc(Cl)c1C(=O)O", "outcome": "inactive"}
{"compound": "CCOC(=O)NCCOc1ccc(Oc2ccccc2)cc1", "outcome": "inactive"}
{"compound": "CCCOC(=O)NCCCN(C)C", "outcome": "inactive"}
{"compound": "CCNc1nc(N)nc(Cl)n1", "outcome": "inactive"}
{"compound": "C#CCOC(=O)[C@@H](C)Oc1ccc(Oc2ncc(Cl)cc2F)cc1", "outcome": "inactive"}
{"compound": "CCSC(=O)N(CC(C)C)CC(C)C", "outcome": "inactive"}
{"compound": "CCC(O)=C1C(=O)CC(C(=O)O)CC1=O", "note": "(stereo not given)", "outcome": "inactive"}
{"compound": "O=C(O)C1(C(=O)Nc2ccc(Cl)cc2Cl)CC1", "outcome": "inactive"}
{"compound": "CCOC(=O)C(C)Oc1ccc(Oc2nc3ccc(Cl)cc3o2)cc1", "note": "(stereo not given)", "outcome": "inactive"}
{"compound": "CCCN(CCC)C(=O)SCC", "outcome": "inactive"}
{"compound": "COC(=O)c1ccc(CNS(C)(=O)=O)cc1S(=O)(=O)NC(=O)Nc1nc(OC)cc(OC)n1", "outcome": "inactive"}
{"compound": "N#CSCSc1nc2ccccc2s1", "outcome": "inactive"}
{"compound": "CCN(CC)C(=O)c1cccc(C)c1", "outcome": "inactive"}
